According to PubChem BioAssay AID1022 (Emory University Molecular Libraries Screening Center, 2008):
The whole screen tested about 220,000 compounds, of which about 3,300 (1.5%) were called active.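 The calls were made as follows: active = compounds that cut the protein-peptide binding signal by more than 50% relative to plate controls in a single-dose test; inactive = the rest.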 This excerpt belongs to a sample that is enriched for actives.

Target: Induced myeloid leukemia cell differentiation protein Mcl-1 (Homo sapiens) (UniProt Q07820)
Sequence (Q07820 whole entry, looked up): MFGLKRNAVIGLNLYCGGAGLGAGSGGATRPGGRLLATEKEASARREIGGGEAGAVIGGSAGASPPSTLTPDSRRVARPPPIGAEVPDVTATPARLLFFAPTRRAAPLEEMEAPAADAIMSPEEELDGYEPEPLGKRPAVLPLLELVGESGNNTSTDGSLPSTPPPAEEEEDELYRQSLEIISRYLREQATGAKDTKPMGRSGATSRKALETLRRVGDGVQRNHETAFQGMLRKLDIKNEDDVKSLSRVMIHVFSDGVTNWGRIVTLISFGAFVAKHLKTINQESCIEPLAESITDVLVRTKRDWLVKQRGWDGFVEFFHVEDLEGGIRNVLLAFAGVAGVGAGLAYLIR
Assay: disruptors of Mcl-1 and Noxa BH3 peptide – biochemical, TR-FRET, 1536-well, primary screen (AID 1022);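 also: His-tagged Mcl-1 with rhodamine Noxa BH3 peptide and terbium anti-His antibody; 0% = Mcl-1 plus Noxa peptide wells and 100% = peptide-only wells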
Conditions: TR-FRET Mcl-1/Noxa peptide binding, 2 h; at 21.7 µM; active compounds read high

inhibition, active:
O=[N+]([O-])c1ccc(N2CCN(c3ccc(O)cc3)CC2)c(Cl)c1 65.2%, O=C(N/N=C/c1ccc(Cl)cc1)c1nc2ccc([N+](=O)[O-])cc2c(=O)[nH]1 71.4%, Fc1ccc(-c2ccc(-c3nn4c(-c5ccco5)nnc4s3)o2)cc1 71%, COc1ccc(OCC(=O)Nc2nnc(-c3ccco3)s2)cc1 87.4%, Cc1ccc(-c2nc(CS(=O)CC(=O)N3CCN(c4ncccn4)CC3)c(C)o2)cc1 (stereo not drawn) 54.7%, Cc1nn(CC(=O)Nc2ccc(N(C)C)cc2)c(C)c1[N+](=O)[O-] 73.9%, COc1cc2c3c(c1)/C(=C1/SC(=S)NC1=O)C(=O)N3C(C)(C)C=C2C 64%, Cc1cc(C)n(C(=O)c2ccc(C)c(S(=O)(=O)N3CCOCC3)c2)n1 72.5%, O=C1CC(Sc2ncn[nH]2)C(=O)N1c1ccccc1 (stereo not drawn) 54.4%, O=c1[nH]c(=S)[nH]c2[nH]c(=S)[nH]c12 95.1%, O=[N+]([O-])c1cc(Br)c(O)c(/C=N/Nc2nc3ccccc3s2)c1 79.4%, O=C1CCCC(O)=C1N=Nc1ccc2ncsc2c1 62.8%

inhibition, inactive:
COc1ccc(NC(=O)CSc2ncnc3[nH]ncc23)cc1 16.1%, CCN(CC)c1ccc(NC(=O)C2CCC(CNc3c(N4CCCC4)c(=O)c3=O)CC2)c(C)c1 (stereo not drawn) 19.7%, O=C(O)C1CCN(c2ccc([N+](=O)[O-])cc2[N+](=O)[O-])CC1 23.9%, COc1ccc(N2CCN(c3ccc([N+](=O)[O-])cc3Cl)CC2)cc1 11.9%, O=C(N/N=C/c1ccc([N+](=O)[O-])cc1)c1c[nH]c2ccccc12 14.4%, Cc1nc2ccccc2cc1C(=O)N/N=C/c1ccc([N+](=O)[O-])cc1 9.39%, CN1CCc2ccccc2C1Cc1ccccc1NC(=O)c1sc2ccccc2c1Cl (stereo not drawn) -2.87%, FC(F)(F)c1nc(-c2ccccc2)ncc1-c1nnnn1-c1ccccc1 35.2%, C=CCNC(=S)N/N=C/c1ccc(C)s1 7.32%, FC(F)(F)c1nnc2sc(-c3ccco3)nn12 2.95%, Cc1nnc2sc(-c3ccco3)nn12 3.91%, Cc1ccc(OCC(=O)Nc2nnc(-c3ccco3)s2)cc1 17.5%, CNc1nnc(-c2ccco2)s1 6.49%, Cc1c([N+](=O)[O-])c(N)nn1C 12.1%, Cc1ccc(-c2nc(CS(=O)CC(=O)NC3CCCC3)c(C)o2)cc1 (stereo not drawn) 10%, COc1ccc(-c2nc(CS(=O)CC(=O)N3CCc4ccccc4C3)c(C)o2)cc1 (stereo not drawn) 18.7%, CN1CCN(c2ncc3c(n2)CC(c2ccccc2F)CC3=O)CC1 (stereo not drawn) -10.3%, Cc1cc(N2CCN(c3ccccc3)CC2)nc(N2CCOCC2)n1 14.2%, N#C/C(=C/c1ccc(-c2ccccc2[N+](=O)[O-])o1)C(=O)NCCN1CCCCC1 26.3%, Cc1ccc(SCC(=O)c2sc(-c3ccccc3)nc2C)cc1 12%, COc1cc(OC)c(C(=O)Nc2ccccc2-c2ccccc2)cc1OC 2.98%, C=C(C)CNC(=S)Nc1ccc(S(=O)(=O)Nc2cnc3ccccc3n2)cc1 6.78%, CCn1cc(C(=O)NCC2COc3ccccc3O2)c2cc(OC)c(OC)cc2c1=O (stereo not drawn) -0.39%, COc1ccc(CC(=O)Nc2ccccc2NC(=O)c2ccco2)cc1OC 36.8%, Cc1ccc(-c2nn(-c3ccccc3)cc2/C=C/C(=O)Nc2cccc(S(N)(=O)=O)c2)cc1 7.42%, O=C(/C=C/c1ccc(Cl)c([N+](=O)[O-])c1)c1ccc(O)cc1 -1.19%, CCO[C@@H]1OC(C(=O)NC2CC2)=C[C@H](C)[C@H]1CCCO -4.75%, Cc1onc(-c2ccccc2)c1C(=O)N=C(N)c1ccc(Cl)cc1 13.2%, Oc1ccc2ccccc2c1N=Nc1nccs1 -81.5%, C=CCC(Nc1ccccc1)c1cccc(OC)c1OC (stereo not drawn) 5.76%, COc1ccc(NC(=O)Nc2ccc3nc(C)c(C)nc3c2)cc1 32.9%, CCc1ccc(NC(=O)N[C@H](C(=O)O)C(C)CC)cc1 (stereo partly drawn) 16.4%, CC1=CC2=NC(=O)/C(=C/c3coc4ccccc4c3=O)C(=N)N2O1 1.38%, Cc1ccc(C2Nc3ccccc3C(=O)N2CCN2CCNC2=O)cc1 (stereo not drawn) -12.9%, COc1ccc(-c2csc(Nc3ccccn3)n2)cc1 19.1%, Cc1ccc(Cc2cnc(NC(=O)/C(C#N)=C/c3ccc(-c4cccc([N+](=O)[O-])c4)o3)s2)cc1 24.9%
